According to PubChem BioAssay AID1159580 (chemical genetic matrix, 2015):
Values joined by “and” are separate entries in the source; they are usually repeats but may differ in a detail not shown here. Identical values can stand only once. Among all 5,500 compounds or so, about 2,000 (36%) were called active. Another 18% or so got no clear call; they are omitted. Cut-off read from the data, not from the text of the source: active = normalized growth mostly below about 0.91 (no sharp cut-off); inconclusive = no clear call, values can overlap the other calls; inactive = mostly above about 0.92. The list shows a part of the results.

Experiment: chemical genetic growth profiling, strain panel (AID 1159580);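 note: tested at 20 µM; growth read once vehicle control cultures reached saturation at 30 °C; 1 = growth at the plate median or of vehicle wells; lower values mean less growth of the strain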
Conditions: S. cerevisiae deletion strains, growth OD

Measured: normalized growth

CC(=O)Oc1ccc2c(c1OC(C)=O)OCC1(O)Cc3c(cc(OC(C)=O)c(OC(C)=O)c3OC(C)=O)C21 (configuration not stated)
inactive: locus YAL013W, strain DEP1, active compounds read low 1.02 | locus YAL021C, strain ccr4, active compounds read low 0.948 | locus YAL026C, strain drs2, active compounds read low 1.03 | locus YAL030W, strain snc1, active compounds read low 1.01 | locus YBL061C, strain skt5, active compounds read low 1.01 | locus YBR009C, strain hhf1, active compounds read low 1.01 | locus YBR021W, strain FUR4, active compounds read low 1.02 | locus YBR023C, strain chs3, active compounds read low 0.988 | locus YBR171W, strain sec66, active compounds read low 1.02 | locus YBR229C, strain ROT2, active compounds read low 1.01 | locus YBR231C, strain swc5, active compounds read low 0.975 | locus YBR279W, strain paf1, active compounds read low 0.99 | locus YCL011C, strain gbp2, active compounds read low 0.997 | locus YCL016C, strain dcc1, active compounds read low 0.982 | locus YCL029C, strain bik1, active compounds read low 0.978 | locus YCL061C, strain MRC1, active compounds read low 1 | locus YCL069W, strain vba3, active compounds read low 1.03 | locus YCR088W, strain abp1, active compounds read low 1.02 | locus YDL005C, strain med2, active compounds read low 1.01 | locus YDL035C, strain GPR1, active compounds read low 1.01 | locus YDL040C, strain nat1, active compounds read low 1.01 | locus YDL074C, strain BRE1, active compounds read low 0.973 | locus YDL101C, strain DUN1, active compounds read low 0.943 | locus YDL134C, strain PPH21, active compounds read low 0.997 | locus YDL185W, strain tfp1, active compounds read low 0.955 | locus YDL192W, strain arf1, active compounds read low 1.01 | locus YDR001C, strain nth1, active compounds read low 1.02 | locus YDR069C, strain doa4, active compounds read low 0.969 | locus YDR101C, strain arx1, active compounds read low 1.04 | locus YDR137W, strain rgp1, active compounds read low 1 | locus YDR159W, strain sac3, active compounds read low 1.06 | locus YDR162C, strain NBP2, active compounds read low 0.948 | locus YDR195W, strain ref2 1.01 | locus YDR297W, strain sur2, active compounds read low 1 | locus YDR318W, strain mcm21, active compounds read low 1.02 | locus YDR334W, strain swr1, active compounds read low 1.02 | locus YDR335W, strain msn5, active compounds read low 0.998 | locus YDR388W, active compounds read low 0.996 | locus YDR392W, strain spt3, active compounds read low 0.923 | locus YDR502C, strain sam2, active compounds read low 1 | locus YEL003W, strain gim4, active compounds read low 1 | locus YEL037C, strain rad23, active compounds read low 1.01 | locus YEL061C, strain CIN8 (second series), active compounds read low 1.01 | locus YER015W, strain faa2, active compounds read low 0.974 | locus YER016W, strain bim1, active compounds read low 1.02 | locus YER110C, active compounds read low 0.991 | locus YER111C, strain swi4, active compounds read low 0.999 | locus YER155C, strain BEM2 (second series), active compounds read low 1.02 | locus YER155C, strain BEM2, active compounds read low 1.02 | locus YER167W, strain BCK2, active compounds read low 1.01 | locus YFR010W, strain ubp6, active compounds read low 1.02 | locus YGL078C, strain dbp3, active compounds read low 0.983 | locus YGL086W, strain mad1, active compounds read low 0.986 | locus YGL167C, strain pmr1, active compounds read low 0.995 | locus YGL173C, strain kem1, active compounds read low 1.02 | locus YGL227W, strain vid30, active compounds read low 1.02 | locus YGL240W, strain doc1, active compounds read low 1.07 | locus YGL248W, strain PDE1, active compounds read low 0.965 | locus YGL253W, strain hxk2, active compounds read low 1.04 | locus YGR135W, strain pre9, active compounds read low 0.949 | locus YGR229C, strain SMI1, active compounds read low 1.07 | locus YGR252W, strain gcn5, active compounds read low 1.11 | locus YHR013C, strain ard1, active compounds read low 0.981 | locus YHR027C, strain rpn1, active compounds read low 1 | locus YHR030C, strain SLT2, active compounds read low 1.01 and 1.06 | locus YHR079C, strain IRE1 (second series), active compounds read low 0.987 | locus YHR079C, strain IRE1, active compounds read low 1.08 | locus YHR094C, strain hxt1, active compounds read low 1 | locus YHR129C, strain ARP1, active compounds read low 1.01 | locus YHR142W, strain chs7, active compounds read low 1 | locus YHR200W, strain rpn10, active compounds read low 0.983 | locus YIL066C, strain RNR3, active compounds read low 0.97 | locus YIL073C, strain SPO22, active compounds read low 0.794 | locus YIL125W, strain kgd1, active compounds read low 0.993 | locus YIR030C, strain dcg1, active compounds read low 0.986 | locus YJL092W, strain hpr5, active compounds read low 1.01 | locus YJL095W, strain BCK1 (second series), active compounds read low 1 | locus YJL095W, strain BCK1, active compounds read low 0.947 and 1.06 | locus YJL115W, strain asf1, active compounds read low 1.01 | locus YJL129C, strain trk1, active compounds read low 1.03 | locus YJL134W, strain LCB3, active compounds read low 1 | locus YJL154C, strain vps35, active compounds read low 1.01 | locus YJL164C, strain tpk1, active compounds read low 0.98 | locus YJL166W, strain qcr8, active compounds read low 1.01 | locus YJL168C, strain set2, active compounds read low 0.997 | locus YJL187C, strain SWE1 (second series), active compounds read low 0.873 | locus YJL187C, strain SWE1, active compounds read low 0.988 | locus YJR066W, strain TOR1, active compounds read low 1.04 | locus YKL009W, strain mrt4, active compounds read low 0.973 | locus YKL068W, active compounds read low 0.994 | locus YKL085W, strain MDH1 (second series), active compounds read low 0.976 | locus YKL085W, strain MDH1, active compounds read low 0.976 | locus YKL160W, strain elf1, active compounds read low 0.983 | locus YKL190W, strain CNB1, active compounds read low 0.987 | locus YKR001C, strain vps1, active compounds read low 1.04 | locus YKR026C, strain gcn3, active compounds read low 1.02 | locus YKR091W, strain srl3, active compounds read low 1.01 | locus YLL001W, strain dnm1, active compounds read low 0.978 | locus YLL026W, active compounds read low 1.01 | locus YLL041C, strain sdh2, active compounds read low 1.02 | locus YLR027C, strain aat2, active compounds read low 1.01 | locus YLR039C, strain RIC1, active compounds read low 1.06 | locus YLR058C, strain SHM2, active compounds read low 0.898 | locus YLR102C, strain apc9, active compounds read low 0.981 | locus YLR113W, strain HOG1, active compounds read low 1.04 | locus YLR221C, strain rsa3, active compounds read low 1.03 | locus YLR258W, strain gsy2, active compounds read low 1 | locus YLR262C, strain YPT6 (second series), active compounds read low 1 | locus YLR268W, strain sec22, active compounds read low 1.01 | locus YLR320W, strain mms22, active compounds read low 1.03 | locus YLR330W, strain CHS5, active compounds read low 1.02 | locus YLR342W, strain FKS1, active compounds read low 1 | locus YLR357W, strain rsc2, active compounds read low 1 | locus YLR370C, strain arc18, active compounds read low 1.01 | locus YLR371W, strain rom2, active compounds read low 0.997 | locus YLR384C, strain iki3, active compounds read low 1.01 | locus YLR418C, strain cdc73, active compounds read low 1.02 | locus YML016C, strain PPZ1, active compounds read low 0.972 | locus YML032C, strain rad52, active compounds read low 1 | locus YML120C, strain ndi1, active compounds read low 0.983 | locus YML124C, strain tub3, active compounds read low 0.988 | locus YMR058W, strain fet3, active compounds read low 1.02 | locus YMR078C, strain ctf18, active compounds read low 0.994 | locus YMR125W, strain sto1, active compounds read low 0.989 | locus YMR129W, active compounds read low 1.01 | locus YMR205C, strain PFK2, active compounds read low 0.974 | locus YMR223W, strain ubp8, active compounds read low 0.995 | locus YMR231W, strain pep5, active compounds read low 1.01 | locus YMR263W, strain SAP30, active compounds read low 1.01 | locus YMR307W, strain GAS1, active compounds read low 1.06 | locus YNL067W, strain RPL9B, active compounds read low 1.02 | locus YNL071W, strain lat1, active compounds read low 1 | locus YNL183C, strain NPR1, active compounds read low 1.03 | locus YNL209W, strain ssb2, active compounds read low 0.973 | locus YNL233W, strain BNI4, active compounds read low 1 | locus YNL248C, strain rpa49, active compounds read low 1.04 | locus YNL250W, strain rad50, active compounds read low 0.925 | locus YNL271C, strain bni1, active compounds read low 0.976 | locus YNL298W, strain CLA4, active compounds read low 1.01 | locus YNL307C, strain MCK1, active compounds read low 0.998 | locus YNL322C, strain KRE1 (second series), active compounds read low 1 | locus YNR049C, strain mso1, active compounds read low 1.03 | locus YNR052C, strain pop2, active compounds read low 0.988 | locus YOL006C, strain TOP1, active compounds read low 0.743 | locus YOL012C, strain htz1 0.406 | locus YOL147C, strain pex11, active compounds read low 0.999 | locus YOR001W, strain rrp6, active compounds read low 1.06 | locus YOR061W, strain CKA2, active compounds read low 0.981 | locus YOR069W, strain VPS5, active compounds read low 1 | locus YOR070C, strain gyp1, active compounds read low 1.01 | locus YOR080W, strain dia2, active compounds read low 1 | locus YOR083W, strain WHI5, active compounds read low 0.984 | locus YOR106W, strain vam3, active compounds read low 0.955 | locus YOR136W, strain idh2, active compounds read low 1.02 | locus YOR144C, strain elg1, active compounds read low 1 | locus YOR184W, strain ser1, active compounds read low 1.1 | locus YOR231W, strain MKK1, active compounds read low 1.08 | locus YOR265W, strain rbl2, active compounds read low 1.03 | locus YOR270C, strain vph1, active compounds read low 1.07 | locus YOR290C, strain snf2, active compounds read low 0.988 | locus YOR316C, strain cot1, active compounds read low 0.987 | locus YPL051W, strain arl3, active compounds read low 0.969 | locus YPL078C, strain atp4, active compounds read low 0.991 | locus YPL106C, strain sse1, active compounds read low 0.949 | locus YPL240C, strain hsp82, active compounds read low 1.01 | locus YPL241C, strain CIN2, active compounds read low 0.996 | locus YPL256C, strain CLN2, active compounds read low 1.05 | locus YPR119W, strain clb2, active compounds read low 0.996 | locus YPR141C, strain kar3, active compounds read low 0.989 | locus YPR163C, strain tif3, active compounds read low 1.01 | locus YPR167C, strain met16, active compounds read low 1.01 | strain wtn01, active compounds read low 0.992
